# In the library only some 14% were active in any assay of this set; here they are far more common.
# LmPK inh – inhibitors of Leishmania mexicana pyruvate kinase. Q27686. purified LmPK, Kinase-Glo ATP luminescence, 1 h. Potency, µM (series often up to 57.5 µM), actives largely listed as inhibitors. actives 0.37% (n = 290,000). AID 1721
#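 Purified LmPK (0.1 nM) converted ADP (0.1 mM) to ATP with PEP (0.5 mM) in imidazole buffer pH 7.2 with KCl and MgCl2, 1 h at room temperature. ATP was read by Kinase-Glo luminescence; data normalized to uninhibited and no-enzyme controls.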
# Shiga inhibitor – blocks Shiga toxin action in Vero cells. inhibition, % at 38.7 µM. Vero cells, Shiga toxin protein synthesis inhibition reporter. actives 9.2% (n = 290,000); in the data active = inhibition mostly above about 28%, no sharp cut-off; inactive = mostly below about 43%
# Giardia FBPA inh – Giardia lamblia aldolase inhibition. actives 0.71% (n = 290,000). purified Giardia FBPA. A8B2U2. Potency, µM (titrated, usually from 59.6 µM), hits mostly inhibitors; also: nearly all actives have a fitted effect of over 55% in size
# Target sequence (A8B2U2 whole entry, looked up): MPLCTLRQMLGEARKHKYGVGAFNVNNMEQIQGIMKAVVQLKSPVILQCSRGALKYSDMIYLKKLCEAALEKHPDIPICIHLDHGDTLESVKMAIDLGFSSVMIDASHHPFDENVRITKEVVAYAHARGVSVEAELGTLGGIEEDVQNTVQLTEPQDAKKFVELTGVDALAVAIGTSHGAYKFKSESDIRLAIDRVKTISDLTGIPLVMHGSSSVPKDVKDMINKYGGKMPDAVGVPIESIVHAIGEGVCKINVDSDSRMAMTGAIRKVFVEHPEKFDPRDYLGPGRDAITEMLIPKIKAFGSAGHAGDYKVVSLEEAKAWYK
#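 Giardia FBPA (40 nM reagent) was preincubated 10 min at RT with compound (up to 57.5 uM final), then substrate plus GAPDH/TPI/NAD/arsenate coupling system with diaphorase/resazurin was added; resorufin fluorescence (525/598 nm) was read after 20 min.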
# Cycloheximide cs – counter-screen for Shiga toxin inhibitors: cycloheximide protein synthesis inhibition; cell reporter, cycloheximide protein synthesis inhibition counterscreen; actives 12% (n = 300,000); max response, %; in the data active = max response mostly above about 13%, no sharp cut-off; inactive = mostly below about 14%; also: read at 38.3 µM for the half of the compounds with a filed dose
# NS1 function inh – inhibitors of influenza NS1 protein function | Potency, µM (doses to about 46.1 µM) | AID 2326 | actives 0.4% (n = 270,000); calls by dose curve; also: actives are rising curves; nearly all actives have a fitted effect of over 50% in size
#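 Growth recovery, yeast-based: influenza A NS1 expressed in S. cerevisiae causes slow growth, and suppressors are detected by OD600. The parent strain without NS1 is used as positive control.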
# Numbers stand for hits; 0 = inactive; ? = inconclusive; - = no result given; + = active, no number; [ ] = remark or other dose. Unless noted, calls follow the shape of the dose curve; as a rule, active = well fitted curve in the direction sought with a large enough effect; inconclusive = small, poorly fitted or top-dose-only effect, or another doubt; inactive = no such curve, though single readings can be large; an effect the other way counts as inactive or inconclusive.
SMILES,LmPK inh,Shiga inhibitor,Giardia FBPA inh,Cycloheximide cs,NS1 function inh
CC(C)CC(=O)Nc1nnc(-c2ccco2)s1,0,0,0,29,0
Cc1nc2ccc(NC(=O)COc3ccccc3)cc2s1,0,0,0,23,-
Cc1cccc(Cn2c(SCc3ccc(C(=O)N4CCCCCC4)cc3)nc3ccncc32)c1,-,0,-,0,-
COc1nc(-c2ccccc2)ccc1-c1noc(-c2cccs2)n1,-,-,-,-,0
N#Cc1ccccc1NC(=O)Nc1cccs1,0,0,0,0,0
COc1ccc2nc(Nc3ccccc3OC)sc2c1,18µM,90,0,32,-
N/C(=N\OC(=O)CSc1ccccc1)c1ccccn1,0,99,-,79,0
COc1cc(C)ccc1OCCON1C(=O)CCC1=O,0,0,0,32,0
COc1ccc(NC(=S)N2CCc3ccccc3C2)cc1OC,0,49,0,0,-
COc1ccccc1OCc1ccc(C(=O)N2CCN(C(=O)c3ccco3)CC2)cc1,0,0,0,0,0
Cc1cc(C)c(C(=O)CN2C(=O)NC3(CCCCC3)C2=O)cc1C,0,34,0,21,-
Cc1ccccc1-c1nnc(CS(=O)(=O)c2ccccc2)o1,0,60.8,0,43.4,0
Cc1cccc(CS(=O)(=O)c2cn(CC(=O)N3CCOCC3)c3ccccc23)c1,0,0,-,0,0
Cc1cccc(-c2nc(N)nc(N)n2)c1,0,0,0,34,0
COc1ccc(-c2nc(C#N)c(NCc3ccco3)o2)cc1,0,73,0,28,0
C=CCNc1nc(C)c(CNc2c(C)cc(C)cc2C)nc1C#N,0,-,0,0,0
Nc1c(C(=O)NC2CCCC2)sc2nc(-c3cccs3)ccc12,0,0,0,22,0
CC(=O)Nc1ccc(S(=O)(=O)NC(C)(C#N)C2CC2)cc1 (configuration not stated),0,0,0,0,0
COc1cc(/C=C(\C#N)C(=O)Nc2ccc3c(c2)OCCO3)ccc1O,0,51.1,0,33.0,0
CC1CC(C)(C)NC(=S)N1CCCC(=O)Nc1ccc2c(c1)OCCO2 (configuration not stated),0,116,?,42,0
Cc1ccccc1-c1nnc(-c2ccc(Cl)cc2)o1,0,104.1,0,57.8,0
CCCCN1C2=NCCCN2c2ccccc21,0,0,0,0,0
CSc1nc2ccc(NS(=O)(=O)c3cccc(Cl)c3Cl)cc2s1,0,0,0,17,0
CCCCCCCCCCCCCCCC(N)=O,-,-,0,-,-
COc1ccc(N=Nc2ccc(O)c3ncccc23)cc1,0,0,0,0,0
SMILES,LmPK inh,Shiga inhibitor,Giardia FBPA inh,Cycloheximide cs,NS1 function inh
Cc1[nH]nc2c1C(c1ccccc1F)CC(=O)N2 (configuration not stated),0,0,0,13,?
COc1ccccc1CNc1nc(-c2ccccc2CN(C)C)nc2ccccc12,-,-,0,-,-
Cc1ccc(NS(=O)(=O)c2c(C)ccc3nsnc23)c([N+](=O)[O-])c1,0,-,0,0,0
CC(C)(C)n1cnc2cc(NS(=O)(=O)c3ccccc3)ccc21,0,0,0,18,0
O=C(CCS(=O)(=O)c1ccc(Cl)cc1)Nc1nc(-c2ccncc2)cs1,0,0,0,0,0
Cc1ccc2[nH]c3c(c2c1)CCCC3=O,0,0,?,17,0
CCOC(=O)c1ccc(NC(=S)N2CCC(O)CC2)cc1,0,0,0,39,0
CC(C)(C)c1ccc(/C=C/C(=O)N2CCCCC2)cc1,0,81,0,51,0
CCCCCCCC/C=C\CCCCCCCC(=O)NC(C)C(=O)O (configuration not stated),-,-,0,-,-
O=C1[C@@H]2[C@H]3[C@H](O)[C@H](O)C/C(=N/OC[C@@H](O)COCc4ccco4)[C@H]3CC[C@H]2C(=O)N1c1ccc(F)cc1F,-,-,0[12.9 µM],-,-
CC#CCN1c2ccccc2[C@]23C[C@@H](C(=O)OC)N(S(=O)(=O)c4ccc5c(c4)OCCN5C)C2=NC(C(=O)OC)=C(C(=O)OC)[C@H]13,0[11.5 µM],-,0[12.9 µM],-,-
CC(=O)Oc1ccc2c(c1)O/C(=C\c1ccncc1)C2=O,0,0,0,0,0
CCOc1cc2sc(N3CCC(C(=O)Nc4ccc(C(C)C)cc4)CC3)nc2cc1Br,-,120,-,56,-
Cc1[nH][nH]c(=O)c1N=Nc1ccccc1C#N,0,0,0,49.7,-
Cc1ccc(-n2ncc3c(N4CCN(c5ccccc5)CC4)ncnc32)c(C)c1,0,0,0[12.9 µM],24.4,0
CC1(C)CC(=O)C(N=Nc2cccc(S(=O)(=O)N3CCOCC3)c2)=C(O)C1,0,0,0,0,0
CCN(Cc1nc(-c2ccc(Cl)cc2)no1)CC1CCCO1 (configuration not stated),0,0,0,14,0

# Compound activity deposited in PubChem by National Center for Advancing Translational Sciences (NCATS).
